Experimental data taken from PubChem BioAssay.

Experiment: small molecules captured by biotinylated probe aFGF2 – biochemical, small-molecule microarray, fluorescence 635/667, stem cell growth factor project, primary screen (AID 1067);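 note: measures binding of biotinylated aFGF2 protein to printed compounds on slides; z-score merges feature fluorescence and signal-to-noise across triplicate slides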
Conditions: higher = more signal

Compared with COc1cccc([C@H]2Oc3ccc(OC)cc3C(=NO[C@H](C)c3cn([C@H](CO)Cc4ccccc4)nn3)[C@@H]2O)c1, COc1ccc(COC(=O)NN=C2C[C@@H](O)[C@@H](O)[C@@H]3[C@@H]4C(=O)N(c5cccc(Oc6ccccc6)c5)C(=O)[C@@H]4CC[C@@H]23)cc1 is higher in composite z-score: -0.112 for the first, -0.0363 for the second.

Going from CO[C@@H]1COC(=O)CC=C[C@H](C)[C@H](OC)COC(=O)[C@H](C)NC(=O)CC=C[C@H]1C to CON=C1[C@H]2CCn3c(=O)n(-c4ccccc4)c(=O)n3[C@H]2[C@H](O)[C@@H]2O[C@H]12, the composite z-score rises from -0.132 to -0.0533.

Going from O=C1C[C@@H](O)[C@@H](O)[C@@H]2[C@@H]3C(=O)N(C[C@@H]4CCCO4)C(=O)[C@@H]3CC[C@H]12 to O=C(NN=C1C[C@@H](O)[C@@H](O)[C@@H]2[C@@H]3C(=O)N(C[C@@H]4CCCO4)C(=O)[C@@H]3CC[C@@H]12)OCc1ccccc1, the composite z-score falls from -0.0901 to -0.173.

Going from COC(=O)[C@@H]1CC[C@@H](C)[C@H](c2ccc(Br)cc2)N1 to COC(=O)[C@@H]1CC[C@H](C)[C@@H](c2ccc(C)cc2)N1C(=O)c1ccc(C=NO[C@H](C)c2cn([C@@H]3COC[C@H]3O)nn2)cc1, the composite z-score rises from -0.163 to -0.0459.

First: Cn1c(=O)n2n(c1=O)[C@H]1[C@H](O)[C@@H]3O[C@@H]3C(=NOCc3ccccc3)[C@H]1CC2
Second: C#CCCCON=C1C[C@@H](O)[C@@H](O)[C@@H]2[C@@H]3C(=O)N(Cc4ccccc4)C(=O)[C@@H]3CC[C@@H]12
The composite z-score of the first is higher: -0.085 for the first, -0.0887 for the second.

Going from CCOC(=O)NN=C1C[C@@H](O)[C@@H](O)[C@@H]2[C@@H]3C(=O)N(c4cccc(Oc5ccccc5)c4)C(=O)[C@@H]3CC[C@@H]12 to CC(C)CON=C1C[C@@H](O)[C@@H](O)[C@@H]2[C@@H]3C(=O)N(c4cccc(Oc5ccccc5)c4)C(=O)[C@@H]3CC[C@@H]12, the composite z-score falls from -0.085 to -0.13.

First: COC(=O)[C@H](C)NC(=O)CCC1CC(OC(=O)NCc2cccc3ccccc23)CC2(CCCC(COC(=O)NCC(c3ccccc3)c3ccccc3)O2)O1 (stereo partly specified)
Second: CCOC(=O)[C@H](CC(C)C)NC(=O)CCC1CC(OC(=O)NCc2cccc3ccccc23)CC2(CCCC(COC(=O)NCc3cccc(C(F)(F)F)c3)O2)O1 (stereo partly specified)
The composite z-score of the first is higher: -0.0092 for the first, -0.125 for the second.

Going from Cc1ccc(S(=O)(=O)n2c3ccccc3c3nnc(C(=O)c4ccccc4)nc32)cc1 to COc1ccc(O[C@H]2C=C[C@@H](c3ccccc3)O[C@@H]2CON=CC[C@@H]2C=C[C@H](OC(C)=O)[C@@H](COC(C)=O)O2)cc1, the composite z-score falls from -0.0603 to -0.0667.

First: COC(=O)C=CCCc1coc(C=CCNC(=O)OC)n1
Second: COc1ccc(C#C[C@@H]2C=C[C@H](OC(C)=O)[C@@H](COC(C)=O)O2)cc1
The composite z-score of the first is higher: 0.202 for the first, -0.0769 for the second.

Going from CC(C)=CCCC(C)=CCON=C1C[C@@H](O)[C@@H](O)[C@@H]2[C@@H]3C(=O)N(C4CCCCC4)C(=O)[C@@H]3CC[C@@H]12 to C#CCCCON=C1C[C@@H](O)[C@@H](O)[C@@H]2[C@@H]3C(=O)N(CCC(=O)OCC)C(=O)[C@@H]3CC[C@H]12, the composite z-score rises from -0.132 to -0.0502.

First: O=C1[C@H]2[C@H]3[C@H](O)[C@H](O)CC(=NOC[C@@H](O)COCc4ccco4)[C@H]3CC[C@H]2C(=O)N1C[C@@H]1CCCO1
Second: COc1ccc(COC(=O)NN=C2C[C@@H](O)[C@@H](O)[C@@H]3[C@@H]4C(=O)N(c5ccc(F)cc5F)C(=O)[C@@H]4CC[C@H]23)cc1
The composite z-score of the first is lower: -0.265 for the first, -0.128 for the second.

Compared with CC(C)(C)N1C(=O)[C@H]2[C@H]3[C@H](O)[C@H](O)CC(=O)[C@H]3CC[C@H]2C1=O, CCOC(=O)[C@H](CC(C)C)NC(=O)CCC1CC(OC(=O)NCc2cccc3ccccc23)CC2(CCCC(COC(=O)NCCOC)O2)O1 (stereo partly specified) is higher in composite z-score: -0.107 for the first, -0.0216 for the second.

In the case of Cc1cc2c(nc1C)CCCCN2CC(C)ON=C[C@@H](C)[C@H](OCc1ccccc1)C(C)C (stereo partly specified), the composite z-score is reported as -0.307.

Experiment: small molecules captured by biotinylated probe aFGF10 – biochemical, small-molecule microarray, fluorescence 635/667, stem cell growth factor project, primary screen (AID 1071);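 note: score merges 667 nm spot intensity and signal to noise from triplicate slides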
Conditions: higher = more signal

First: CC(C)=NO[C@H](C)c1cn([C@H](CO)Cc2ccccc2)nn1
Second: COc1cccc([C@H]2Oc3ccc(OC)cc3C(=NO[C@H](C)c3cn([C@H](CO)Cc4ccccc4)nn3)[C@@H]2O)c1
The composite z-score of the first is lower: -0.116 for the first, -0.0993 for the second.

Going from CCOC(=O)[C@H](CC(C)C)NC(=O)CCC1CC(OC(=O)NCc2cccc3ccccc23)CC2(CCCC(COC(=O)NCCOc3ccccc3)O2)O1 (stereo partly specified) to CCOC(=O)[C@H](CC(C)C)NC(=O)CCC1CC(OC(=O)NCc2cccc3ccccc23)CC2(CCCC(COC(=O)NCCOC)O2)O1 (stereo partly specified), the composite z-score rises from 0.273 to 0.482.

Going from O=C1C[C@@H](O)[C@@H](O)[C@@H]2[C@@H]3C(=O)N(C[C@@H]4CCCO4)C(=O)[C@@H]3CC[C@@H]12 to O=C1C[C@@H](O)[C@@H](O)[C@@H]2[C@@H]3C(=O)N(C[C@@H]4CCCO4)C(=O)[C@@H]3CC[C@H]12, the composite z-score falls from 0.58 to 0.377.

Going from CCOC(=O)[C@H](CC(C)C)NC(=O)CCC1CC(OC(=O)NCc2cccc3ccccc23)CC2(CCCC(COC(=O)NCCc3ccc(Cl)cc3)O2)O1 (stereo partly specified) to CCOC(=O)[C@H](CC(C)C)NC(=O)CCC1CC(OC(=O)NCc2cccc3ccccc23)CC2(CCCC(COC(=O)NCc3cccc(C(F)(F)F)c3)O2)O1 (stereo partly specified), the composite z-score rises from 0.293 to 0.469.

First: CO[C@H]1COC(=O)CC=C[C@@H](C)[C@H](NS(=O)(=O)c2ccc(C)cc2)COC(=O)CCC[C@@H]1C
Second: CO[C@H]1COC(=O)CC=C[C@@H](C)[C@H](OC)COC(=O)[C@@H]2CCCN2C(=O)CC=C[C@@H]1C
The composite z-score of the first is higher: 0.21 for the first, -0.0728 for the second.

Going from CO[C@H]1COC(=O)[C@H](C)NC(=O)CC=C[C@@H](C)[C@H](OC)COC(=O)[C@@H](OCc2ccccc2)C=C[C@@H]1C to CO[C@@H]1COC(=O)CC=C[C@H](C)[C@H](OC)COC(=O)[C@H](C)NC(=O)CC=C[C@H]1C, the composite z-score rises from -0.299 to -0.267.

First: CCCNC(=O)OC[C@H]1O[C@H](CCON=C(C)CCN2CCCc3nc(C)c(C)cc32)C=C[C@@H]1Oc1ccc(OC)cc1
Second: COc1ccc(O[C@H]2C=C[C@@H](c3ccccc3)O[C@@H]2CON=CC[C@@H]2C=C[C@H](OC(C)=O)[C@@H](COC(C)=O)O2)cc1
The composite z-score of the first is higher: 0.552 for the first, 0.138 for the second.

Compared with C#CCCCON=C1C[C@@H](O)[C@@H](O)[C@@H]2[C@@H]3C(=O)N(CC)C(=O)[C@@H]3CC[C@@H]12, C#CCCCON=C1C[C@@H](O)[C@@H](O)[C@@H]2[C@@H]3C(=O)N(CCC(=O)OCC)C(=O)[C@@H]3CC[C@H]12 is lower in composite z-score: 0.722 for the first, 0.481 for the second.

Going from COC(=O)[C@H](C)NC(=O)CCC1CC(OC(=O)NCc2ccc3c(c2)OCO3)CC2(CCCC(COC(=O)NCC3CCCCC3)O2)O1 (stereo partly specified) to COC(=O)[C@H](C)NC(=O)CCC1CC(OC(=O)NCc2cccc3ccccc23)CC2(CCCC(COC(=O)NCC(c3ccccc3)c3ccccc3)O2)O1 (stereo partly specified), the composite z-score falls from 0.847 to 0.532.

Going from CON=C[C@@H](NS(=O)(=O)c1ccc(C)cc1)[C@H](C)C=CCC(=O)OC to Cc1ccc(S(=O)(=O)n2c3ccccc3c3nnc(C(=O)c4ccccc4)nc32)cc1, the composite z-score rises from -0.224 to 0.316.

Going from COc1ccc(COC(=O)NN=C2C[C@@H](O)[C@@H](O)[C@@H]3[C@@H]4C(=O)N(c5cccc(Oc6ccccc6)c5)C(=O)[C@@H]4CC[C@@H]23)cc1 to CCOC(=O)NN=C1C[C@@H](O)[C@@H](O)[C@@H]2[C@@H]3C(=O)N(c4cccc(Oc5ccccc5)c4)C(=O)[C@@H]3CC[C@@H]12, the composite z-score rises from -0.135 to 0.542.

First: COC(=O)[C@@H]1CC[C@@H](C)[C@H](c2ccc(Br)cc2)N1
Second: COC(=O)[C@@H]1CC[C@H](C)[C@@H](c2ccc(C)cc2)N1C(=O)c1ccc(C=NO[C@H](C)c2cn([C@@H]3COC[C@H]3O)nn2)cc1
The composite z-score of the first is lower: 0.321 for the first, 0.515 for the second.

Compared with Cn1c(=O)n2n(c1=O)[C@H]1[C@H](O)[C@@H]3O[C@@H]3C(=NOCc3ccccc3)[C@H]1CC2, CON=C1[C@H]2CCn3c(=O)n(-c4ccccc4)c(=O)n3[C@H]2[C@H](O)[C@@H]2O[C@H]12 is higher in composite z-score: -0.0229 for the first, 0.383 for the second.

First: COC(=O)C=CCCc1coc(C=CCNC(=O)OC)n1
Second: COc1ccc(C#C[C@@H]2C=C[C@H](OC(C)=O)[C@@H](COC(C)=O)O2)cc1
The composite z-score of the first is higher: 0.833 for the first, 0.288 for the second.

Compared with CC(C)=CCCC(C)=CCON=C1C[C@@H](O)[C@@H](O)[C@@H]2[C@@H]3C(=O)N(C4CCCCC4)C(=O)[C@@H]3CC[C@@H]12, O=C1[C@H]2[C@H]3[C@H](O)[C@H](O)CC(=NOC[C@@H](O)COCc4ccco4)[C@H]3CC[C@H]2C(=O)N1C[C@@H]1CCCO1 is lower in composite z-score: 0.332 for the first, 0.133 for the second.

Compared with O=C(NN=C1C[C@@H](O)[C@@H](O)[C@@H]2[C@@H]3C(=O)N(C[C@@H]4CCCO4)C(=O)[C@@H]3CC[C@@H]12)OCc1ccccc1, C#CCCCON=C1C[C@@H](O)[C@@H](O)[C@@H]2[C@@H]3C(=O)N(Cc4ccccc4)C(=O)[C@@H]3CC[C@@H]12 is higher in composite z-score: -0.522 for the first, 0.0443 for the second.

Going from CC(C)CON=C1C[C@@H](O)[C@@H](O)[C@@H]2[C@@H]3C(=O)N(c4cccc(Oc5ccccc5)c4)C(=O)[C@@H]3CC[C@@H]12 to COc1ccc(COC(=O)NN=C2C[C@@H](O)[C@@H](O)[C@@H]3[C@@H]4C(=O)N(c5ccc(F)cc5F)C(=O)[C@@H]4CC[C@H]23)cc1, the composite z-score falls from 0.206 to -0.088.

Going from CC(C)(C)N1C(=O)[C@H]2[C@H]3[C@H](O)[C@H](O)CC(=O)[C@H]3CC[C@H]2C1=O to Cc1cc2c(nc1C)CCCCN2CC(C)ON=C[C@@H](C)[C@H](OCc1ccccc1)C(C)C (stereo partly specified), the composite z-score falls from 0.295 to -1.05.
